PubChem BioAssay (NCI)
This is part of a sample that, as a whole, favours compounds with a hit. Of some 83,000 tested, about 20% had one in any assay.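 In brief: 96-well plates, 48 h treatment, single concentration, percent growth endpoint.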 A number with no mark means an inactive call. Active and inactive are the calls of the source. The calls were made as follows: active = growth percent below 10; inactive = the rest.

How the values were obtained:
Assay in all cases: NCI-60 one-dose screen, 48 h (100 = growth as untreated, 0 = no growth, -100 = all killed)
Conditions in all cases: 10 µM unless noted
[1] = test system: HCT-15 colon
[2] = test system: HT29 colon
[3] = test system: SNB-75 CNS
[4] = test system: SNB-19 CNS
[5] = test system: U251 CNS
[6] = test system: PC-3 prostate
[7] = test system: SK-MEL-5 melanoma
[8] = test system: UACC-62 melanoma
[9] = test system: LOX IMVI melanoma
[10] = test system: SK-MEL-28 melanoma

Row | Compound | growth [1] | growth [2] | growth [3] | growth [4] | growth [5] | growth [6] | growth [7] | growth [8] [%] | growth [9] | growth [10]
1 | N#Cc1c(-c2ccc(F)cc2)nc(N=Nc2c(O)[nH]c3ccc(Cl)cc23)nc1N1CCOCC1 | 71.7% | 37.9% | -6.94% (active) | 39.8% | 15.8% | 61% | 29.6% | 35.1 | 24.5% | 46.8%
2 | NS(=O)(=O)c1ccc(C2C3=C(CCCC3=O)OC3=C2C(=O)c2ccccc2C3=O)cc1 (configuration not stated) | 2.23% (active) | -29.3% (active) | -99.5% (active) | -1.37% (active) | -86.7% (active) | -1.42% (active) | -95.3% (active) | – | -72.7% (active) | -57.5% (active)
3 | C#CCOC(=O)[C@]1(C)CCC[C@]2(C)[C@H]3C[C@H]4C(C(C)C)=C[C@]3(CC[C@H]21)[C@@H]1C(=O)CCC(=O)[C@@H]14 | 92.6% | 71.1% | 90.3% | 86% | 87.6% | 49.7% | 85.5% | – | 78.8% | 95.3%
4 | CCCCn1c(=O)c(/C=C/C(=O)/C=C/c2ccc(OC)cc2)cc2cc(Cl)ccc21 | 27.5% | 9.75% (active) | 84.9% | 47.5% | -13.4% (active) | 39.5% | 78.9% | – | 9.25% (active) | 115%
5 | S=c1ssnc1-c1cc2ccccc2o1 | 71.1% | 56.6% | 80.8% | 82% | 91.5% | 14.9% | 68.7% | – | 60.5% | 93.2%
6 | COc1ccc(-c2nnc(N3CCN(C(=O)CN4CCN(c5ccc(OC)cc5)CC4)CC3)nc2-c2ccc(OC)cc2)cc1 | -40.9% (active) | 4.12% (active) | 65.7% | 96.1% | 4.4% (active) | -96.4% (active) | -50.2% (active) | – | -63.3% (active) | -84.1% (active)
7 | COc1ccc(N(C)c2nc(Cl)nc3ccn(C)c23)cc1 | 12.6% | -2.47% (active) | 56.8% | 25.3% | 3.67% (active) | 16.1% | -44.2% (active) | – | 27.6% | 49.2%
8 | COc1ccc(/C=C/C(=O)c2ccc(NC(=O)CSc3nnc(-c4ccc(OC)c(OC)c4)n3-c3ccccc3)cc2)cc1 | 4.42% (active) | 43.7% | 63.3% | 60.5% | -9.68% (active) | 53.1% | 73.4% | 68.4 | -87.5% (active) | 95.8%
9 | O=C(CCCC(=O)Nc1ccc(-n2nnc3cc(Cl)c(Cl)cc32)cc1)Nc1ccc(-n2nnc3cc(Cl)c(Cl)cc32)cc1 | 74.1% | 43.8% | 30.4% | 29.8% | 28.7% | 19.4% | 42.2% | 30.8 | 50.9% | 57.9%
10 | Cc1cc(NC(=O)CNc2nc(Oc3ccc(F)cc3)nc(-c3ccc(F)cc3)n2)ccc1Cl | 102% | 94% | 87.8% | 100% | 98.4% | 89.1% | 99.1% | 97.5 | 96.1% | 109%
11 | Cc1cccc(NC(=O)c2sc3nc4c(cc3c2N)CN(Cc2ccccc2)CC4)c1C | 29.6% | 9.33% (active) | 13.5% | 34.3% | 25.4% | 32.2% | 39.7% | 42.8 | 44% | 68.2%
12 | S=C(Nc1ccccc1)c1ccccn1 | 96.8% | 86.4% | 97.3% | 97.5% | 95.2% | 92.2% | 102% | – | 85.9% | 104%
13 | CNC(=O)c1cc(Oc2ccc3c(c2)sc2nc(-c4ccc(NC(C)=O)cc4)cn23)ccn1 | 53% | 34.7% | -0.726% (active) | 55.2% | 40.7% | 36.6% | 31.7% | – | 60.9% | 70%
